Test results reported in the supplement of paper PMC11417369.
Whole data set: some 25,000 sequences, median “ln(normalized median fluorescence intensity)” near 9.7, cut for the highest 2% near 11. Shown is part of a subset that was picked to be rich in the highest values.

Test system: PfAP2-HC AP2 domain (GST-tagged)
Experiment: gcPBM binding intensity (ln(normalized median fluorescence intensity)); higher = stronger DNA binding
In short: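 Binding of GST-tagged P. falciparum DNA-binding domains, expressed in E. coli and used at about 25 μg on average, was carried out for 1 h in 1× PBS containing 1% milk, 0.2 mg/ml BSA, 0.5% salmon testes DNA and 0.03% Triton X-100. The target was an Agilent 4 × 180k array of primer-extended double-stranded 36-bp intergenic genomic probes plus negative controls, read with Alexa488 anti-GST antibody at 488 nm. Binding intensity is the highest Masliner-normalised natural-log median intensity across replicate spots of either probe orientation.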

Row | Sequence | gcPBM binding intensity (ln)
1 | TGATTATACGCACGCGCACACACAACCAAAAAAAAA [CACACA_site3537] | 10.2
2 | TATAATATTATACATAGTACACATCACACATCGCAA [XGTACX_site4650] | 9.99
3 | TTTTTTTGCATTTCATGTACATATATTGAGCTTAAA [XGTACX_site8485] | 9.6
4 | TACAAACAGACATATACACACAAAAAAAAAATAAAA [CACACA_site2562] | 9.89
5 | ACACGCACATATATATAAATATATATATATATAAAT [CACACA_negctrl_site1781] | 10.1
6 | AATTTTTTTTAATGATGTACTTTTTGAAAATAAACT [XGTACX_site4221] | 9.31
7 | GTAAAAATAAAAACTGGTACACAAGTTGTTATAAAA [XGTACX_site502] | 9.76
8 | AAAAAAAACAGACACACACACATACAAAATATATAT [CACACA_site1449] | 10.7
9 | CATACATACAAACACACACACATATAAATACATACA [CACACA_site4625] | 11.2
10 | CTCAACATATACGTAACACACATATAAATATAAATA [CACACA_site7749] | 9.89
11 | TACTAAAACCCATACACACACATATTTATAGTACCA [CACACA_site7484] | 10.6
12 | GTTACACCAACAAACACACACACACCGACACCCAAA [CACACA_site5361] | 10.6
13 | ATTATAGACACGCGCACACACAACAAAAAAAAAAAA [CACACA_site9180] | 11.3
14 | AATGGAAAATTATTAACACACACATATAAATATATA [CACACA_site7899] | 10.1
15 | GAATATGTTAACATTTGTACATAAAATTTTTTACAA [XGTACX_site2444] | 9.49
16 | TTGTAGGTAAATATGTGTACGCATTATTATTCTTAA [XGTACX_site216] | 9.58
17 | TAAATATATAAATACACACACACCAAAGCAATAGAT [CACACA_site5605] | 10.5

Row | Sequence | gcPBM binding intensity (ln)
18 | ATATAAATAATATAAATACACACTAAAAAAAATATA [CACACA_site542] | 9.84
19 | TATATATATATAATTACACACAATGTTCTATATATA [CACACA_site3235] | 9.8
20 | CACAGACACGGACACACACACACACCGATATATATA [CACACA_site4353] | 11.2
21 | AACGAAGCATAAAATGTTATGTATATATATAAATAT [TGCATGCA_negctrl_site304] | 9.79
22 | GATTTATACAAATATGTACACACTAAATATATATTA [CACACA_site455] | 9.83
23 | TAAATAAATACATACACACACATACAGATATATATA [CACACA_site5690] | 10.5
24 | TAAGAAATAAATAGTACACACATAGACACCCACCGA [CACACA_site1516] | 10.4
25 | TAACATATCTTTAATACACACTTAAAAAAGTACTTA [CACACA_site4532] | 9.41
26 | TATATTCTTTTAAACAGTACACACACACATATATAT [XGTACX_site1701] | 11.1
27 | TACAATACCGTACAGGTGCAACTAGCCAAAAAAAAG | 9.75
28 | ATCATTTGCATACGCACACACACATAAAAAGAAAAA [CACACA_site355] | 10.9
29 | AAAGGATGTAATATAAACATATATATGTATATATAT [TGCATGCA_negctrl_site347] | 9.79
30 | CAACATTCGTATATCACACATTTGCATGTTGTCAAT [CACACA_site4470] | 9.78
31 | TTTGGTTATATTTAAAAAAGACTAATGAAAATTAAA [XGTACX_negctrl_site526] | 9.35
32 | ATATATATGAATACATGTACGTATTTGTCTATGTAT [XGTACX_site8306] | 9.81
33 | TTTCTAATTATTTCCCTTCAAATATATTAATATCGT [CACACA_negctrl_site429] | 9.55
